Legend:
[1] = tested on: Vero E6 infected with SARS-CoV-2; experiment: morphology score (similarity to uninfected cells); higher = more like uninfected cells; settings: 24 h
[2] = tested on: Vero E6 infected with SARS-CoV-2; experiment: SARS-CoV-2 infection rate relative to infected DMSO; higher = more infection, active = 60 or less; settings: 24 h

Row | Structure (SMILES) | morphology score [1] | SARS-CoV-2 infection rate [2]
1 | CCCCN(CCCC)CCCOC(=O)c1ccc(N)cc1 [butacaine] (10 µM) | 0.206 | 100% (inactive)
2 | O=C(O)c1ccc(S(=O)(=O)N(Cc2ccc(OC(F)(F)F)cc2)c2ncc(C(F)(F)F)cc2Cl)cc1 (10 µM) | 0.114 | 102% (inactive)
3 | COc1cc2c(cc1OC)[C@H](C)NCC2 [Isoquinoline,-6,7-dimethoxy-1-methyl-1,2,3,4-tetrahydro,] (10 µM) | 0.0205 | 105% (inactive)
4 | c1ccc2[nH]c(-c3cscn3)nc2c1 [tiabendazole] (10 µM) | 0.157 | 111% (inactive)
5 | O=C1c2ccccc2C(=O)C1c1ccc(Cl)cc1 [chlorindione] (10 µM) | 0.011 | 102% (inactive)
6 | COc1cc2c(c(OC)c1OC)-c1c(cc3c(c1OC)OCO3)C[C@H](C)[C@@](C)(O)C2 [schisandrol-B] (10 µM) | -0.0659 | 106% (inactive)
7 | COC1(C2=NCCN2)COc2ccccc2O1 (centres undefined) (10 µM) | 0.0681 | 92.5% (inactive)
8 | O[C@@H](COc1cccc2ncccc12)CN1CCN([C@@H]2c3ccccc3[C@@H]3[C@H](c4ccccc42)C3(F)F)CC1 [zosuquidar] (0.833333 µM) | 0.0321 | 108% (inactive)
9 | CN[C@H](CC(C)C)C(=O)N[C@H]1C(=O)N[C@@H](CC(N)=O)C(=O)N[C@H]2C(=O)N[C@H]3C(=O)N[C@H](C(=O)N[C@H](C(=O)O)c4cc(O)cc(O)c4-c4cc3ccc4O)[C@H](O[C@H]3C[C@](C)(N)[C@@H](O)[C@H](C)O3)c3ccc(c(Cl)c3)Oc3cc2cc(c3O[C@@H]2O[C@H](CO)[C@@H](O)[C@H](O)[C@H]2O[C@H]2C[C@](C)(NCc3ccc(-c4ccc(Cl)cc4)cc3)[C@@H](O)[C@H](C)O2)Oc2ccc(cc2Cl)[C@H]1O [oritavancin] (10 µM) | 0.0399 | 92% (inactive)
10 | CC(O)Cn1cnc2c1c(=O)n(C)c(=O)n2C (centres undefined) [Proxyphylline] (10 µM) | 0.074 | 97% (inactive)
11 | COc1ccc(CCCO[C@@H](Cn2ccnc2)c2ccc(OC)cc2)cc1 (0.833333 µM) | 0.00702 | 107% (inactive)
12 | Nc1nc(OCC2CCCCC2)c2nc[nH]c2n1 (10 µM) | 0.0911 | 90.5% (inactive)
13 | Cc1cccc(Cc2c[nH]cn2)c1C [detomidine] (10 µM) | -0.193 | 116% (inactive)
14 | C[C@@]1(c2cc(-c3cncnc3)c(F)cc2F)CCSC(N)=N1 (10 µM) | 0.151 | 106% (inactive)
15 | C[C@@H](O)[C@@H]1NC(=O)[C@H](CCCCN)NC(=O)[C@@H](Cc2c[nH]c3ccccc23)NC(=O)[C@H](Cc2ccccc2)NC(=O)[C@@H](NC(=O)[C@H](N)Cc2ccccc2)CSSC[C@@H](C(=O)N[C@H](CO)[C@@H](C)O)NC1=O [octreotide] (10 µM) | 0.0589 | 102% (inactive)
16 | O=c1cc(-c2cccc3c2Sc2ccccc2S3)oc(N2CCOCC2)c1 (10 µM) | 0.284 | 83% (inactive)
17 | CC1(C)C(=O)N(c2ccc(C#N)c(C(F)(F)F)c2)C(=O)N1CCCCO (10 µM) | -0.0623 | 100% (inactive)
18 | CC(C)(C)NC(=O)[C@@H]1C[C@@H]2CCCC[C@@H]2CN1C[C@@H](O)[C@H](Cc1ccccc1)NC(=O)[C@H](CC(N)=O)NC(=O)c1ccc2ccccc2n1 [saquinavir] (10 µM) | 0.0775 | 106% (inactive)
19 | CC(C)N(CC[C@H](c1ccccc1)c1cc(CO)ccc1O)C(C)C [5-hydroxymethyl-tolterodine] (10 µM) | 0.191 | 94.5% (inactive)

Row | Structure (SMILES) | morphology score [1] | SARS-CoV-2 infection rate [2]
20 | Nc1[nH]cnc2ncnc1-2 [adenine] (10 µM) | 0.0482 | 102% (inactive)
21 | O=C1CCC(N2C(=O)c3ccccc3C2=O)C(=O)N1 (centres undefined) [thalidomide] (10 µM) | -0.223 | 104% (inactive)
22 | O=C(Cc1ccc(-c2ccccc2)cc1)Nc1ccccn1 [difenpiramide] (10 µM) | 0.431 | 62% (inactive)
23 | Cc1[nH]c(=O)c(C#N)cc1-c1ccc2nccn2c1 [olprinone] (10 µM) | 0.0999 | 104% (inactive)
24 | CN1CCN2c3c(cccc31)[C@@H]1CN(CCCC(=O)c3ccc(F)cc3)CC[C@@H]12 [lumateperone] (10 µM) | 0.348 | 86% (inactive)
25 | CC(=O)Oc1ccccc1C(=O)O [aspirin] (10 µM) | -0.027 | 98% (inactive)
26 | C[N+](C)(CCOc1ccccc1)Cc1ccccc1 [bephenium-hydroxynaphthoate] (10 µM) | 0.171 | 94.5% (inactive)
27 | Cc1cc2c(F)c(Oc3ncnn4cc(OC[C@@H](C)OC(=O)[C@H](C)N)c(C)c34)ccc2[nH]1 [brivanib-alaninate] (10 µM) | 0.385 | 106% (inactive)
28 | CC(C)(C)NC[C@H](O)c1ccc(O)cc1Cl [meluadrine] (10 µM) | 0.0145 | 94% (inactive)
29 | CN1[C@@H]2C[C@@H](O)C[C@H]1[C@@H]1O[C@@H]12 [scopine] (10 µM) | 0.146 | 93.5% (inactive)
30 | CC(C)c1cc(CNc2nc(Nc3cc(C4CC4)[nH]n3)cc(N3CCN(C)CC3)n2)on1 (10 µM) | -0.0949 | 112% (inactive)
31 | Cc1cc(NC(=O)NCCN2CCC(O)(Cc3ccccc3)CC2)c2ccccc2n1 [palosuran] (10 µM) | -0.00351 | 112% (inactive)
32 | C[N+]1(C)CCCC(OC(=O)C(O)(c2ccccc2)c2ccccc2)C1 (centres undefined) [mepenzolate] (10 µM) | 0.047 | 105% (inactive)
33 | CC[N+](CC)(CCCNC1=CC(=O)C(NCCC[N+](CC)(CC)Cc2ccccc2)=CC1=O)Cc1ccccc1 [benzoquinonium-dibromide] (10 µM) | -0.00889 | 113% (inactive)
34 | NS(=O)(=O)NCc1csc2ccccc12 (10 µM) | 0.212 | 87.5% (inactive)
35 | O=C(O)Cc1ccc(CCNS(=O)(=O)c2ccc(Cl)cc2)cc1 [daltroban] (10 µM) | 0.136 | 97.5% (inactive)
36 | Cc1cccc(C)c1NC(=O)/N=C1\CCCN1C [xilobam] (10 µM) | 0.132 | 102% (inactive)
37 | O=P(O)(O)C(O)(Cc1cccnc1)P(=O)(O)O [risedronate] (10 µM) | 0.123 | 89% (inactive)
38 | NC[C@@H](O)CC(=O)O [aminohydroxybutyric-acid] (10 µM) | 0.226 | 92% (inactive)

Row | Structure (SMILES) | morphology score [1] | SARS-CoV-2 infection rate [2]
39 | CCC1=C(C)CN(C(=O)NCCc2ccc(S(=O)(=O)NC(=O)N[C@H]3CC[C@H](C)CC3)cc2)C1=O [glimepiride] (10 µM) | 0.152 | 99% (inactive)
40 | Nc1nc2c(c(N3CCNCC3)n1)CCC1=C2[C@@H]2CCCC[C@@H]2O1 (10 µM) | 0.247 | 83.5% (inactive)
41 | Cc1ccc(N(CC2=NCCN2)c2cccc(O)c2)cc1 [phentolamine] (10 µM) | -0.00261 | 98% (inactive)
42 | O=C(O)c1ccc2[nH]cc(CCCCN3CC=C(c4ccccc4)CC3)c2c1 [carmoxirole] (10 µM) | 0.0618 | 96.5% (inactive)
43 | Cc1[nH]c2ccc(Cl)cc2c1C1=CCNCC1 (10 µM) | 0.432 | 76% (inactive)
44 | NCC1OC(C23CC4CC(CC(C4)C2)C3)Cc2c1ccc(O)c2O (centres undefined) (0.833333 µM) | -0.0685 | 115% (inactive)
45 | CC(C)[C@H](N)C(=O)OCCOCn1cnc2c(=O)nc(N)[nH]c21 [valaciclovir] (10 µM) | -0.0293 | 116% (inactive)
46 | COc1ccc2[nH]c(SCc3ncc(C)c(OC)c3C)nc2c1 [omeprazole-sulfide] (10 µM) | 0.191 | 104% (inactive)
47 | Cc1ccccc1-n1c(Cn2nc(-c3cccc(O)c3)c3c(N)ncnc32)nc2cccc(C)c2c1=O (10 µM) | 0.0603 | 126% (inactive)
48 | CC(C)(C)C(=O)Oc1ccc(S(=O)(=O)Nc2ccccc2C(=O)NCC(=O)O)cc1 [sivelestat] (10 µM) | 0.168 | 95% (inactive)
49 | CCC(=O)O[C@]1(C(=O)COC(C)=O)CC[C@H]2[C@@H]3C[C@H](C)C4=CC(=O)C=C[C@]4(C)[C@H]3[C@@H](O)C[C@@]21C [methylprednisolone-aceponate] (10 µM) | 0.0786 | 108% (inactive)
50 | O=P(O)(O)C(O)(Cc1cnc2ccccn12)P(=O)(O)O [minodronic-acid] (10 µM) | -0.0261 | 108% (inactive)
51 | COC(=O)C1=C(C)NC(C)=C(C(=O)OC/C=C/c2ccccc2)C1c1cccc([N+](=O)[O-])c1 (centres undefined) [pranidipine] (10 µM) | -0.0636 | 107% (inactive)
52 | C=C(CC)C(=O)c1ccc(OCC(=O)O)c(Cl)c1Cl [etacrynic-acid] (10 µM) | -0.0164 | 98.5% (inactive)
53 | COc1ccccc1N1CCN(CCN2C(=O)CC3(CCCC3)CC2=O)CC1 (10 µM) | -0.291 | 116% (inactive)
54 | CC(=O)OCC(=O)[C@@]1(OC(C)=O)[C@@H](C)C[C@H]2[C@@H]3C[C@H](F)C4=CC(=O)C=C[C@]4(C)[C@@]3(F)[C@@H](O)C[C@@]21C [diflorasone-diacetate] (10 µM) | 0.0652 | 113% (inactive)
55 | Cn1c(=O)c2c(ncn2CC(O)CO)n(C)c1=O (centres undefined) [dyphylline] (10 µM) | 0.0342 | 96% (inactive)
56 | COc1ccccc1S(=O)(=O)Nc1ccc2c(c1)CN(C)C(=O)N2 (0.833333 µM) | -0.0409 | 108% (inactive)
57 | C[N+]1(C)[C@@H]2C[C@@H](OC(=O)[C@H](CO)c3ccccc3)C[C@H]1[C@@H]1O[C@@H]12 [methscopolamine] (10 µM) | -0.0273 | 96% (inactive)

Source: the supplement of paper PMC13380429
